Shown are actives, neighbours in structure and some others; about 6.9% of the full set was active somewhere.
MCF10A rerep – DNA re-replication induction in MCF 10a cells. 350,000 tested, 2.9% active. Potency, µM (titrated, usually from 46.1 µM), inactives show top-dose activity, positive = re-replication, actives largely listed as activators. MCF 10A DNA re-replication, Hoechst nuclear intensity, 48 h; also: potency is read from the fitted curve at half-maximal effect; % of control where 0% means no effect; nearly all actives have a fitted effect of over 50% in size
SW480 rereplic – induces DNA re-replication in SW480 colon adenocarcinoma cells; SW480 DNA re-replication, Hoechst DNA content imaging, 48 h; Potency, µM (titrated, usually from 46.1 µM), inactives show top-dose re-replication activation, hits mostly activators; 340,000 tested, 1.8% active; AID 624297; also: potency is read from the fitted curve at half-maximal effect; % of control where 0% means no effect; nearly all actives have a fitted effect of over 55% in size
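Image-based read-out: total Hoechst fluorescence of nuclei (405 nm excitation, 500-530 nm emission), with hits raising the fraction of high-intensity nuclei. SW480 colon cells incubated 48 hr with compounds at 37 C.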
IL1B secr inh – inflammasome signaling inhibition, IL-1 beta readout; THP-1 LPS/ATP IL-1B secretion, AlphaLISA, 16 h; stronger effect = lower value; activity change, % at 57.5 µM; 360,000 tested, 4.7% active; in the data active = activity change below about -50%; inconclusive = mostly about -30% to -49%; also: % is scaled to controls: 0 for no effect and ±100 for the full control effect
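THP-1 cells pretreated 1 hr with compounds (up to 57.5 uM final), then stimulated with LPS (250 ng/mL final) plus ATP (1.25 mM final); secreted IL-1B measured by AlphaLISA after 16 hr, decreased signal indicating inhibition.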
Giardia kill – kills Giardia lamblia; Giardia lamblia trophozoite viability; activity change, % at 7.66 µM, hits read low; 340,000 tested, 0.15% active; AID 540267; in the data active = activity change below about -80%; inconclusive = between about -30% and that limit;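 also: parasites exposed to compound for two days anaerobically before the ATP read; % is scaled to controls: 0 for no effect and ±100 for the full control effect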
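Viability, read as ATP luminescence: trophozoites at 100 cells/well, compound added, 48 hrs anaerobic at 37 deg C, then 15-30 min room-temperature development before reading.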
Vif-A3F inh – blocks the Vif interaction with APOBEC3F | Potency, µM (series often up to 46.1 µM), for inactives: at the highest dose activity, negative = active | 390,000 tested, 0.2% active | HeLa A3F-eYFP + Vif (tagged APOBEC3F with the HIV-1 protein that degrades it), YFP fluorescence increase; also: potency is read from the fitted curve at half-maximal effect; % of control where 0% means no effect; nearly all actives have a fitted effect of over 65% in size
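Fluorescence increase (Ex 488/Em 500-530) after overnight compound treatment at 37 deg C flags inhibition of Vif-driven A3F-eYFP loss in stable HeLa A3F-eYFP/Vif cells seeded overnight beforehand.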
Vif-APOBEC3G blk – blocks the Vif interaction with human APOBEC3G; HeLa A3G-eYFP + Vif (tagged APOBEC3G with the HIV-1 protein that degrades it), YFP fluorescence, overnight; 410,000 tested, 0.076% active; AID 602310; Potency, µM (doses to about 46.1 µM), without a hit: at the highest dose activity, negative = active, actives largely listed as inhibitors; Q9HC16; also: potency is read from the fitted curve at half-maximal effect; % is scaled to controls: 0 for no effect and ±100 for the full control effect; nearly all actives have a fitted effect of over 60% in size
Target sequence (Q9HC16 whole entry, looked up): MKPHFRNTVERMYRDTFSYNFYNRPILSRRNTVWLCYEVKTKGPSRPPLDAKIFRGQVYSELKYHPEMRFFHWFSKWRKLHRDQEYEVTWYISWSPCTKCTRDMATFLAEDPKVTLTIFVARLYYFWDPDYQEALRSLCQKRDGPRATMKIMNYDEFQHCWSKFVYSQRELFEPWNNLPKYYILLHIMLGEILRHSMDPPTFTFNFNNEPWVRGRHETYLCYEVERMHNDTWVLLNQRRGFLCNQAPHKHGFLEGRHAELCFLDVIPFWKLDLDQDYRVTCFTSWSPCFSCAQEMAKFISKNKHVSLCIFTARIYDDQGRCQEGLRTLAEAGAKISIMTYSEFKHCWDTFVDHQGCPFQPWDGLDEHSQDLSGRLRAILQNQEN
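Read-out is eYFP fluorescence (Ex 488/Em 500-530) from Vif-expressing HeLa A3G-eYFP cells; more signal means A3G escaped Vif-mediated degradation. Cells plated overnight, compound pinned in, incubated overnight at 37 deg C.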
An asterisk follows results filed as active; [ ] = dose if it differs, or a comment. Unless noted, calls follow the shape of the dose curve; as a rule, active = well fitted curve in the direction sought with a large enough effect; inconclusive = small, poorly fitted or top-dose-only effect, or another doubt; inactive = no such curve, though single readings can be large; an effect the other way counts as inactive or inconclusive.

Screening COc1ccc(Cn2c(C(=O)O)c(CNCc3ccc(SC)cc3)c3ccc(OC)cc32)cc1 returned Vif-A3F inh 1.2% and Vif-APOBEC3G blk -0.2%.
For COc1cccc(-c2onc3ccc(C(=O)/C=C/N(C)C)cc23)c1 the results were MCF10A rerep inconclusive, SW480 rereplic inconclusive, IL1B secr inh -66.5*, Giardia kill 3.7, Vif-A3F inh -2.4% and Vif-APOBEC3G blk -0.4%.
`CCc1nnc(SCC(=O)N(CC)c2ccccc2)c2cc3oc(C)cc3n12` gave Vif-A3F inh -4.9% and Vif-APOBEC3G blk -12.8%.
For O=C(NCCCN1CCOCC1)c1cc(-c2ccc(Br)cc2)nc2ccccc12 the results were MCF10A rerep 8.9%, SW480 rereplic 6.0%, IL1B secr inh -68.3*, Giardia kill -6.3, Vif-A3F inh -7.9% and Vif-APOBEC3G blk 1.3%.
Cc1cccc(C)c1NC(=O)Cn1cc(C(=O)C2CC2)c2ccccc21 was read as Vif-A3F inh -1.4% and Vif-APOBEC3G blk -0.5%.
For CN(C)c1ccc(CNC(=O)Cn2c(=O)oc3cc(S(=O)(=O)N4CCCCCC4)ccc32)cc1 the results were Vif-A3F inh 0.6% and Vif-APOBEC3G blk 7.7%.
For CC(=O)/C(=C/N(C)C)C(=O)Nc1ccc(Cl)cc1Cl the results were MCF10A rerep 18.4µM*, SW480 rereplic inconclusive, IL1B secr inh -7.6, Giardia kill -0.1, Vif-A3F inh 3.2% and Vif-APOBEC3G blk -0.4%.
`CC1(c2ccc3noc(-c4ccccc4)c3c2)OCCO1` gave MCF10A rerep -2.3%, SW480 rereplic 0.0%, IL1B secr inh inconclusive, Giardia kill -4.9, Vif-A3F inh -3.6% and Vif-APOBEC3G blk -1.8%.
Screening Cc1ccc2cc(C#N)c(N3CCCN(C(=S)NCCCN(C)C)CC3)nc2c1 returned MCF10A rerep 3.66µM*, SW480 rereplic 23.1µM*, IL1B secr inh inconclusive, Giardia kill 0.1, Vif-A3F inh -8.7% and Vif-APOBEC3G blk 13.1%.
`Cc1ccc(OCC(=O)NC(=S)Nc2cccc(NC(=O)c3ccccc3)c2)cc1` gave MCF10A rerep 14.6µM*, SW480 rereplic 2.4%, IL1B secr inh -2.7, Giardia kill -11.9, Vif-A3F inh -7.3% and Vif-APOBEC3G blk 0.5%.
COc1ccc(C(=O)CC(=O)c2ccccc2)cc1 was read as MCF10A rerep 1.8%, SW480 rereplic 2.91µM*, IL1B secr inh -13.1, Giardia kill 12.6, Vif-A3F inh 2.5% and Vif-APOBEC3G blk 0.3%.
For CCN(CC)CCCNc1nc2ccccc2c2[nH]c3ccc(OC)cc3c12 the results were MCF10A rerep 13.4%, SW480 rereplic inconclusive, IL1B secr inh -98.1*, Giardia kill -84.2*, Vif-A3F inh 8.2% and Vif-APOBEC3G blk -6.6%.
O=[N+]([O-])c1ccc2nc(NS(=O)(=O)c3ccc(F)cc3)sc2c1 was read as MCF10A rerep 7.31µM*, SW480 rereplic inconclusive, IL1B secr inh inconclusive, Giardia kill -7.8, Vif-A3F inh -17.0% and Vif-APOBEC3G blk -14.0%.
`Cc1cn(C)c(CC(=O)Nc2cccc(Cl)c2C)c1C(=O)O` gave Vif-A3F inh -3.9% and Vif-APOBEC3G blk 0.3%.
COC(=O)C1=C(C)NC(=O)/C1=C\c1cc(C)n(-c2cc(C)cc(C)c2)c1C was read as MCF10A rerep inconclusive, SW480 rereplic 12.6%, IL1B secr inh -59.6*, Giardia kill 3.8, Vif-A3F inh inconclusive and Vif-APOBEC3G blk -2.7%.
Cc1cccc(NC(=O)c2cc([N+](=O)[O-])ccc2Cl)c1O was read as MCF10A rerep -7.8%, SW480 rereplic 19.7%, IL1B secr inh -50.0*, Giardia kill -27.4, Vif-A3F inh -32.4% and Vif-APOBEC3G blk -4.8%.
Cc1ccc(-n2c(=O)c3cccnc3n2CC(=O)Nc2ccc(Br)cc2)cc1C was read as Vif-A3F inh -6.3% and Vif-APOBEC3G blk -3.9%.
Screening CC(=O)OCC(NC(=O)C(COCc1ccccc1)NC(=O)OC(C)(C)C)C1OC(n2cc(F)c(=O)[nH]c2=O)C(OC(C)=O)C1OC(C)=O (centres undefined) returned Giardia kill -6.7 and Vif-APOBEC3G blk -1.1%.
Screening CCOC(=O)c1cc2c(=O)n3ccccc3nc2n(Cc2ccco2)c1=NC(=O)c1ccc(OC)cc1 returned MCF10A rerep inconclusive, SW480 rereplic 5.4%, IL1B secr inh 1.8, Giardia kill 13.3, Vif-A3F inh -19.0% and Vif-APOBEC3G blk -7.5%.
`C[n+]1ccc(/C=N/Nc2nc(Cl)c(C#N)c(Cl)c2Cl)cc1` gave MCF10A rerep inconclusive, SW480 rereplic inconclusive, IL1B secr inh -58.7*, Giardia kill -1.7, Vif-A3F inh -5.3% and Vif-APOBEC3G blk -3.9%.
`CCC(C)Sc1ccc(-c2nc3ccccn3c2NCc2ccccc2)cc1OC` (centres undefined) gave MCF10A rerep 20.6µM*, SW480 rereplic -4.0%, IL1B secr inh -74.3*, Giardia kill -4.8, Vif-A3F inh -4.3% and Vif-APOBEC3G blk -25.3%.
For Cc1ccc(NC(=O)Cc2ccc(-c3ccccc3)cc2)nc1 the results were MCF10A rerep inconclusive, SW480 rereplic 26.5%, IL1B secr inh -60.3*, Giardia kill 3.5, Vif-A3F inh -7.8% and Vif-APOBEC3G blk 2.7%.
Screening Nc1c(Cl)ncnc1N/N=C/c1ccccn1 returned MCF10A rerep inconclusive, SW480 rereplic inconclusive, IL1B secr inh -82.9*, Giardia kill -16.5, Vif-A3F inh -4.5% and Vif-APOBEC3G blk inconclusive.
Screening COc1ccc(Cl)cc1N(CC(=O)NC1CC2CCC1C2)S(=O)(=O)c1ccccc1 (centres undefined) returned MCF10A rerep inconclusive, SW480 rereplic inconclusive, IL1B secr inh -10.1, Giardia kill 2.2, Vif-A3F inh -1.9% and Vif-APOBEC3G blk 2.3%.
For C/C(=N\N=C(/N)SC1CC(=O)N(c2ccccc2)C1=O)c1cccs1 (centres undefined) the results were MCF10A rerep 2.31µM*, SW480 rereplic 3.66µM*, IL1B secr inh -8.5, Giardia kill 11.3, Vif-A3F inh -8.6% and Vif-APOBEC3G blk -2.1%.
Screening CCOCCc1nnc(NC(=O)C(=O)c2cc(C)n(-c3ccc(C)cc3C)c2C)s1 returned Vif-A3F inh 0.3% and Vif-APOBEC3G blk 1.3%.
`Cc1nn(-c2ccccc2)c(C)c1Cc1ccc(O)cc1` gave MCF10A rerep 1.6%, SW480 rereplic -5.9%, IL1B secr inh -6.2, Giardia kill -7.9, Vif-A3F inh 6.1% and Vif-APOBEC3G blk 0.2%.
Screening Cc1cc(C(=O)N/N=C\c2cc(C(C)(C)C)ccc2O)n[nH]1 returned MCF10A rerep -14.0%, SW480 rereplic inconclusive, IL1B secr inh 197.9, Giardia kill -4.7, Vif-A3F inh 5.0% and Vif-APOBEC3G blk -18.8%.
Screening CCCc1c(-c2ccccc2F)ncn1CCc1ccccc1OC returned IL1B secr inh -69.8*.
